Experimental data from PubChem BioAssay (NCATS).
“And” between values parts separate entries of the source, which are not always exact repeats. Identical values can stand only once. Results filed as inconclusive are left out. The source made the active and inactive calls. Unless noted, calls follow the shape of the dose curve; as a rule, active = well fitted curve in the direction sought with a large enough effect; inconclusive = small, poorly fitted or top-dose-only effect, or another doubt; inactive = no such curve, though single readings can be large; an effect the other way counts as inactive or inconclusive.

Tests used:
[1] = molecular target: Glucocorticoid receptor (Homo sapiens) (UniProt P04150); test: GR-GFP Redistribution (AID 450;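 active = compounds whose dose series gives a full or clear partial fitted curve of increased nuclear translocation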; also: potency is read from the fitted curve at half-maximal effect); conditions: U2OS GR-GFP nuclear translocation, laser cytometry, 2 h
[2] = molecular target: Glucocorticoid receptor (Homo sapiens) (UniProt P04150); test: GR-EFC Redistribution (AID 451; calls by dose curve; also: potency is read from the fitted curve at half-maximal effect); conditions: CHO-K1 GR-EFC translocation, beta-gal luminescence, 2 h
How it was run: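 Translocation of GR-ED fusion to nuclear EA restores b-gal, read by luminescence after 1 h room-temperature detection. Engineered CHO-K1 biosensor cells, 1,000/well, exposed 2 h at 37 C to titrations up to 46 uM final.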

[3] = molecular target: Mitogen-activated protein kinase 10 (Mus musculus) (UniProt Q61831); test: JNK3 AlphaScreen Assay (AID 530; active = well fitted curve in either direction with a large enough effect, not every such curve was filed as active;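 also: kinase came from lysate of stimulated human HepG2 cells; signal reports phosphorylation of biotinylated GST-cJun 1-79 at Ser73 with 10 µM ATP; % is scaled to controls: 0 for no effect and ±100 for the full control effect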); conditions: JNK3 lysate, c-Jun phosphorylation; series mostly up to 57.1 µM
How it was run: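 Room-temperature AlphaScreen kinase assay; pre-activated HepG2 lysate as JNK3 source, biotin-GST-cJun(1-79) substrate, 10 uM ATP, compound 15 min preincubation.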

[4] = molecular target: 3',5'-cyclic-AMP phosphodiesterase 4B (Homo sapiens) (UniProt Q07343); test: qHTS Assay for Inhibitors of PDE-IV (AID 607; active = well fitted activation curve with a large enough effect in the main read-out, with a control signal flat, not every such curve was filed as active; also: % of control where 0% means no effect); conditions: HEK293 ACTOne CNG channel cells, membrane potential fluorescence; series mostly up to 22.9 µM
How it was run: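 The readout is membrane depolarisation from a cAMP-sensing CNG channel, detected with a potential dye at ex 535/em 590. Cells were HEK293-derived (endogenous PDE-IV) at 1000 cells/well, titrated up to 22.9 uM final.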

[5] = qHTS Assay for Lipid Storage Modulators (AID 1519; calls by dose curve); conditions: Drosophila S3 cells, BODIPY lipid droplet/cell ratio, laser cytometry, cells loaded with oleic acid
How it was run: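 Cells seeded at 5,000 per well were treated with compounds over a concentration series and loaded with oleic acid (400 uM, as added). Lipid droplet fluorescence (488 nm excitation, 500-530 nm channel) was read by laser-scanning cytometry and normalized to 20 uM Triacsin C.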

[6] = molecular target: Ubiquitin carboxyl-terminal hydrolase 1 (Homo sapiens) (UniProt O94782); test: Inhibitors of USP1/UAF1: Pilot qHTS (AID 504865); conditions: purified USP1/UAF1, Ub-rhodamine cleavage fluorescence; series mostly up to 114 µM;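 also: rhodamine fluorescence freed from ubiquitin-rhodamine substrate followed over time; top concentration of the series differs between compounds; % is scaled to controls: 0 for no effect and ±100 for the full control effect; nearly all actives have a fitted effect of over 35% in size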
How it was run: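 USP1/UAF1 complex (1nM) preincubated with compound 15 min at room temperature, then Ub-Rho substrate (150nM final) added. Fluorescence read kinetically at 480/540 nm, 6 reads every 60 seconds. Buffer: 50mM HEPES pH 7.8, 0.5mM EDTA, 0.1 mg/ml BSA, 1mM TCEP, 0.01% Tween-20.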

[7] = molecular target: DNA dC->dU-editing enzyme APOBEC-3G (Homo sapiens) (UniProt Q9HC16); test: qHTS for inhibitors of Vif-A3G interactions: Validation (AID 588379); conditions: Vif-A3G protein interaction assay; series mostly up to 46.1 µM; also: 0% is about no effect
How it was run: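 HeLa cells stably expressing Vif and A3G-eYFP, 700 cells/well, incubated overnight at 37 deg C, then exposed to compound overnight at 37 deg C. Inhibition of Vif-mediated degradation read as increased yellow fluorescence (Ex 488/Em 500-530) by laser-scanning cytometry.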

[8] = tested on: Zika virus NS2B-NS3 protease; test: Primary screen GU AMC qHTS for Zika virus inhibitors (AID 1347154); conditions: Zika NS2B-NS3 unlinked protease, AMC fluorogenic substrate; series mostly up to 54.1 µM;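 also: 0% = no-inhibitor control and -100% = no-enzyme control; nearly all actives have a fitted effect of over 70% in size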
How it was run: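 Fluorogenic AMC-substrate cleavage by noncovalent NS2B-NS3 protease complex (25 nM, pH 8.0 Tris buffer with Tween 20) followed for 15 minutes at room temperature (~20% conversion). Percent inhibition from ex340/em450 signal change, fitted by 4-parameter Hill equation.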

[9] = molecular target: Cytochrome P450 3A4 (Homo sapiens) (UniProt P08684); test: qHTS Assay for Activators of Cytochrome P450 3A4 (AID 885); conditions: recombinant CYP3A4, Luciferin-PPXE luminescence, 60 min; series mostly up to 57.1 µM; also: nearly all actives have a fitted effect of over 65% in size
How it was run: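 Steps: enzyme/substrate mix dispensed; compound added, 10 min RT; NADPH regeneration solution added, 60 min RT; luciferin detection buffer stops reaction; 20 min later luminescence measured.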

[10] = Primary qHTS for small molecule stabilizers of the endoplasmic reticulum resident proteome: Secreted ER Calcium Modulated Protein (SERCaMP) assay (AID 1508630); conditions: SH-SY5Y GLuc-SERCaMP (Gaussia luciferase released on ER calcium loss) secretion, thapsigargin, luminescence; series mostly up to 38.4 µM; also: % is scaled to controls: 0 for no effect and ±100 for the full control effect
How it was run: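 GLuc-SERCaMP-expressing SH-SY5Y cells, pretreated 16 h with compound, are challenged with thapsigargin to empty ER calcium stores; after 4 h, coelenterazine is added directly to the medium and luminescence is imaged.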

[11] = AP1 Signaling Pathway (AID 357; active = well fitted curve in either direction with a large enough effect, not every such curve was filed as active;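 also: ME-180 reporter cells stimulated with EGF at its EC50 level; % is scaled to controls: 0 for no effect and ±100 for the full control effect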); conditions: ME-180 AP-1-bla reporter, EGF-induced, beta-lactamase ratio, 5 h
How it was run: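 Read-out was the 460nm/530nm emission ratio (excitation 405nm) after CCF4 loading for 2.5 hours at room temperature. Cells carried an AP-1-driven beta-lactamase reporter, were stimulated with EC50 EGF plus compound for 5 hours, and AC50 values came from titrations.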

[12] = molecular target: Cytochrome P450 1A2 (Homo sapiens) (UniProt P05177); test: p450-cyp1a2 (AID 410; calls by dose curve; also: potency is read from the fitted curve at half-maximal effect;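 as to activity change, negative = inhibition: -100% = full effect of reference inhibitor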); conditions: recombinant CYP1A2, luciferin-ME demethylation, luminescence; series mostly up to 57 µM
How it was run: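 Inhibition was calculated relative to 57 uM furafylline (full inhibition). The reaction used human CYP1A2 at 20nM with Luciferin-ME at its Km, 100uM, driven by an NADPH-regenerating system for 60 min at room temperature.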

[13] = NFAT Signaling Pathway (AID 444; active = well fitted curve in either direction with a large enough effect, not every such curve was filed as active;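 also: carbachol stimulus at about its EC50 of 1 µM final; % is scaled to controls: 0 for no effect and ±100 for the full control effect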); conditions: Jurkat NFAT-bla M1, carbachol, beta-lactamase ratio, 5 h
How it was run: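 Read-out: CCF4 FRET ratio (460 nm/530 nm) after 1 h RT dye loading, used for %activity and AC50 from titration series. Cells: Jurkat NFAT-β-lactamase/M1 line, treated with compound plus 1 uM carbachol for 5 h, 37 °C.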

[14] = Stat Signaling Pathway (AID 446; active = well fitted curve in either direction with a large enough effect, not every such curve was filed as active); conditions: ME-180 SIE beta-lactamase reporter, IL-6 stimulated, 5 h
How it was run: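 Screening format detects activators and inhibitors alike: ME-180 SIE-bla cells stimulated at 40 pM IL-6 for 5 hrs with compound, then dual-emission beta-lactamase read at 405 nm excitation.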

[15] = molecular target: Guanine nucleotide-binding protein G(i) subunit alpha-1 (Homo sapiens) (UniProt P63096); test: qHTS Assay for Inhibitors of RGS12 GoLoco Motif Activity (Green Fluorophore) (AID 879); conditions: Galphai1/FITC-RGS12 GoLoco peptide, fluorescence polarization; series mostly up to 57.1 µM;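 also: 0% = labeled peptide with Gαi1 and full inhibition = labeled peptide alone without protein; negative values mean loss of peptide binding seen as reduced polarization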
How it was run: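 Fluorescence polarization assay: 50 nM Gαi1 with 10 nM FITC-labeled RGS12 GoLoco peptide in 10 mM Tris pH 7.5, 150 mM NaCl, 0.1 mM GDP, 0.05% NP40, 10 min at room temperature with compound.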

[16] = molecular target: Cytochrome P450 2C9 (Homo sapiens) (UniProt P11712); test: qHTS Assay for Inhibitors and Substrates of Cytochrome P450 2C9 (AID 883); conditions: recombinant CYP2C9, luciferin-H luminescence, 60 min; series mostly up to 57.1 µM; also: nearly all actives have a fitted effect of over 60% in size; also: potency is read from the fitted curve at half-maximal effect
How it was run: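 Turnover of Luciferin-H (100uM, KM) by 10nM human CYP2C9 was measured over 60 min at 37C with NADPH regeneration; inhibitors and some substrates reduce luminescence. Data normalized to sulphaphenazole 57uM.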

[17] = molecular target: Cytochrome P450 3A4 (Homo sapiens) (UniProt P08684); test: qHTS Assay for Inhibitors and Substrates of Cytochrome P450 3A4 (AID 884); conditions: recombinant CYP3A4, Luciferin-PPXE luminescence; series mostly up to 57.1 µM; also: % is scaled to controls: 0 for no effect and ±100 for the full control effect; nearly all actives have a fitted effect of over 50% in size
How it was run: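 20 nM human CYP3A4 with 25 uM Luciferin-PPXE (at KM) in 200 mM KPO4, preincubated 10 min with compound; NADPH regeneration started a 60 min RT reaction. Luciferin detected by luminescence, normalized to 57 uM ketoconazole as full inhibition.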

[18] = molecular target: Cytochrome P450 2C19 (Homo sapiens) (UniProt P33261); test: qHTS Assay for Inhibitors and Substrates of Cytochrome P450 2C19 (AID 899); conditions: recombinant CYP2C19, luciferin-H EGE luminescence; series mostly up to 57.1 µM; also: nearly all actives have a fitted effect of over 60% in size; also: potency is read from the fitted curve at half-maximal effect
How it was run: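 Reactions contain 5nM enzyme, 10uM Luciferin-H EGE (KM) and 50mM KPO4; compound preincubates 10 min at 37C, NADPH regeneration starts turnover for 60 min. Luminescence after detection reagent gives activity.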

[19] = molecular target: Pyruvate kinase PKM (Homo sapiens) (UniProt P14618); test: qHTS Assay for Activators of Human Muscle Pyruvate Kinase (AID 954; active = well fitted curve in the direction sought with a large enough effect, not every such curve was filed as active;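 also: 0% = uninhibited enzyme and -100% = no enzyme or full thiadiazolimine inhibition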); conditions: purified human muscle pyruvate kinase, luciferase-coupled luminescence, 1 h; series mostly up to 57.5 µM
How it was run: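 Reaction: 0.1 nM purified PKM2 with 0.5 mM phosphoenolpyruvate and 0.1 mM ADP, room temperature, 1 h. Readout: luciferase-based ATP luminescence after stop reagent. Activators judged against a 0.3 nM enzyme column.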

[20] = molecular target: alpha-glucosidase (Oryza sativa, rice) (UniProt Q653V4); test: Counterscreen for Glucocerebrosidase Inhibitors: qHTS Assay for Rice alpha-Glucosidase at pH 5.0 (AID 997); conditions: rice alpha-glucosidase enzyme activity; series mostly up to 76.9 µM;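 also: 0% = full activity with enzyme and -100% = basal without enzyme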
How it was run: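 Rice alpha-glucosidase (4 nM final) with 400 uM 4-methylumbelliferyl-alpha-D-glucopyranoside in citrate buffer pH 5.0, 20 min at room temperature, stopped at pH 10; fluorescence 365/440 nm, compounds 0.7 nM–77 uM, AC50 from Hill fits.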

[21] = measured here: cell count channel max response
[22] = measured here: lipid channel max response

DNA dC->dU-editing enzyme APOBEC-3G (Homo sapiens), sequence (Q9HC16 whole entry, looked up): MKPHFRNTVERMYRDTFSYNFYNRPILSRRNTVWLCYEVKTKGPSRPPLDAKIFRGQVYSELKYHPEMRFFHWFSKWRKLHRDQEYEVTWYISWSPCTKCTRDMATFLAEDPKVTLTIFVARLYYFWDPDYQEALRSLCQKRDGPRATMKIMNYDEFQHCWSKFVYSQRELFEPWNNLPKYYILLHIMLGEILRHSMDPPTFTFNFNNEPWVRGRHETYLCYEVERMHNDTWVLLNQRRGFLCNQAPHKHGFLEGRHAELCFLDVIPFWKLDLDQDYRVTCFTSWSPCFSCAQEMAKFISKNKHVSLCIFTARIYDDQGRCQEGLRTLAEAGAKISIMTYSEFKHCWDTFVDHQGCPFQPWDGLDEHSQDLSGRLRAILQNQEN
Ubiquitin carboxyl-terminal hydrolase 1 (Homo sapiens), sequence (O94782 whole entry, looked up): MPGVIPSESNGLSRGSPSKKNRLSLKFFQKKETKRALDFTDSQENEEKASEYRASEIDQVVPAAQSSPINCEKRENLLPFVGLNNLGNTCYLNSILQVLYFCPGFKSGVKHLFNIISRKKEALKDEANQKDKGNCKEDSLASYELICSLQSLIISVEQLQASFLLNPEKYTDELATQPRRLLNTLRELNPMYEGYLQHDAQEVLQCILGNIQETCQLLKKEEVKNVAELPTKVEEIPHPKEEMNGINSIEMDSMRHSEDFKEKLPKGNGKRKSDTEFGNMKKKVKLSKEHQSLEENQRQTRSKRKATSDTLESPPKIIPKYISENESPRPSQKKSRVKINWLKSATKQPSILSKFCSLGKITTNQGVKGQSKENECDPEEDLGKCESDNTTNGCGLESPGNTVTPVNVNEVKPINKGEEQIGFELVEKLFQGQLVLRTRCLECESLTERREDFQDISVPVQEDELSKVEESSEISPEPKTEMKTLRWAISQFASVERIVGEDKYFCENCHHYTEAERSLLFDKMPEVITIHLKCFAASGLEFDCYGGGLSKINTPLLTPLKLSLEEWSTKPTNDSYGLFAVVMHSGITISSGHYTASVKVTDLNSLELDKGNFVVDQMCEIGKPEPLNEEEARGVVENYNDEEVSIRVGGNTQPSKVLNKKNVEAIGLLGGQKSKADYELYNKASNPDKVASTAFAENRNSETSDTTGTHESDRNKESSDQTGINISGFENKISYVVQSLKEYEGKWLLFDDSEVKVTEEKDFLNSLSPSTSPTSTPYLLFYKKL
Cytochrome P450 2C9 (Homo sapiens), sequence (P11712 whole entry, looked up): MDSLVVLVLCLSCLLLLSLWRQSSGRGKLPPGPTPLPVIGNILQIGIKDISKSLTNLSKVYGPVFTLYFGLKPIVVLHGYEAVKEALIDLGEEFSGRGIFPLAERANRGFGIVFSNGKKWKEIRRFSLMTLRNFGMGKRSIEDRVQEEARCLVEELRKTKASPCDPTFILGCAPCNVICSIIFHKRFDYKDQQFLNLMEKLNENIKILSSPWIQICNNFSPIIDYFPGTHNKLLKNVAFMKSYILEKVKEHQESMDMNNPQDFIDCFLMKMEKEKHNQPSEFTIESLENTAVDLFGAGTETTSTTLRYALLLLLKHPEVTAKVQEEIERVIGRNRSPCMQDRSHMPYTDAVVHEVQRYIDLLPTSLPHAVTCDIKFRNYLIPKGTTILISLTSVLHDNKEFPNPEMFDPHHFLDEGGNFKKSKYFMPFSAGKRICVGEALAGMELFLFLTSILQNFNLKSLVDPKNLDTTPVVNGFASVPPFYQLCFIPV
Cytochrome P450 3A4 (Homo sapiens), sequence (P08684 whole entry, looked up): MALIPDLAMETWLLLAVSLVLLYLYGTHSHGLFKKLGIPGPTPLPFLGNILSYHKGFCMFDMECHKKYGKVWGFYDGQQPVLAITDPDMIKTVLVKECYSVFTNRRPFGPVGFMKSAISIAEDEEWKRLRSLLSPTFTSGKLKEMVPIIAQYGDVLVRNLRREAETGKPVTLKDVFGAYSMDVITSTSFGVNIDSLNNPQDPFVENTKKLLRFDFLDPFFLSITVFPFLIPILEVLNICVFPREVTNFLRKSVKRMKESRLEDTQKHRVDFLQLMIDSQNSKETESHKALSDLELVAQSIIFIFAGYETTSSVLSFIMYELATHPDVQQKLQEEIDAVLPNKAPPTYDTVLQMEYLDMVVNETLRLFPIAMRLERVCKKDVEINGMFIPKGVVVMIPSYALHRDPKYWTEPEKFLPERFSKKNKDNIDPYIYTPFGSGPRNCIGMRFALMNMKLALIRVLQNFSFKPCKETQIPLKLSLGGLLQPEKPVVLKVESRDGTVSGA
Cytochrome P450 2C19 (Homo sapiens), sequence (P33261 whole entry, looked up): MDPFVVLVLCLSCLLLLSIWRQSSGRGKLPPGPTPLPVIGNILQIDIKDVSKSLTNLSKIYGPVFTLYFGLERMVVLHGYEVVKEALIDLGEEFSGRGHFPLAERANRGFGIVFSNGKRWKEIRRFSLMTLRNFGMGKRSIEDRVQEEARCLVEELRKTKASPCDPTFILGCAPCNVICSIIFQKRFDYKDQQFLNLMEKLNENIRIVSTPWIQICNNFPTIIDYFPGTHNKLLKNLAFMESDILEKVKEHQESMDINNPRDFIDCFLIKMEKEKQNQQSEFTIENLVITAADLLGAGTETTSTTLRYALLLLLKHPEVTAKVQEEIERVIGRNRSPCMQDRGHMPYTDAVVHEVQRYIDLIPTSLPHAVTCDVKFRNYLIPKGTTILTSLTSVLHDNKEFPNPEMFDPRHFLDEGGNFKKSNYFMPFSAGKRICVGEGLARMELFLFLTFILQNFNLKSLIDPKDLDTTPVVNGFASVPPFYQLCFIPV
Glucocorticoid receptor (Homo sapiens), sequence (P04150 whole entry, looked up, the tested form may be a part): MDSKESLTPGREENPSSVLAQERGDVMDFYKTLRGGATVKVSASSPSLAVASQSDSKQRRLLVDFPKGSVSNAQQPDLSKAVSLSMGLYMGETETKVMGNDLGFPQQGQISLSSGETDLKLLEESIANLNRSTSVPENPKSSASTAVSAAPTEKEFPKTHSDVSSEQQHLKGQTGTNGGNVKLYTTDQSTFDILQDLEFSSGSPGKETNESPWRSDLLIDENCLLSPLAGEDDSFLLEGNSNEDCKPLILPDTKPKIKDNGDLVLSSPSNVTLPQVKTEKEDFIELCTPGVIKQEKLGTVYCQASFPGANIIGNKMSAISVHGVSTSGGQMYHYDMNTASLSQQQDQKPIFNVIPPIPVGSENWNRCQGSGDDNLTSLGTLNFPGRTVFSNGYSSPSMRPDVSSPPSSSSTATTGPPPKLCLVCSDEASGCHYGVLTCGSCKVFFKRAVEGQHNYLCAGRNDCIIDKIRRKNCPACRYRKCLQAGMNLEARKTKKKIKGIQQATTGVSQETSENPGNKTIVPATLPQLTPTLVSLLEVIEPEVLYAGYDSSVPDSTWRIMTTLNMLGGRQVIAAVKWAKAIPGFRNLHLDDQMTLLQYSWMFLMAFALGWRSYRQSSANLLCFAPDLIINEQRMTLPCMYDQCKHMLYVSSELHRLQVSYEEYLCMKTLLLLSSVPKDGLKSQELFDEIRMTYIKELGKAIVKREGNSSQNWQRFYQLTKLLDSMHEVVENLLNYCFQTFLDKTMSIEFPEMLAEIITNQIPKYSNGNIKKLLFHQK
Guanine nucleotide-binding protein G(i) subunit alpha-1 (Homo sapiens), sequence (P63096 whole entry, looked up): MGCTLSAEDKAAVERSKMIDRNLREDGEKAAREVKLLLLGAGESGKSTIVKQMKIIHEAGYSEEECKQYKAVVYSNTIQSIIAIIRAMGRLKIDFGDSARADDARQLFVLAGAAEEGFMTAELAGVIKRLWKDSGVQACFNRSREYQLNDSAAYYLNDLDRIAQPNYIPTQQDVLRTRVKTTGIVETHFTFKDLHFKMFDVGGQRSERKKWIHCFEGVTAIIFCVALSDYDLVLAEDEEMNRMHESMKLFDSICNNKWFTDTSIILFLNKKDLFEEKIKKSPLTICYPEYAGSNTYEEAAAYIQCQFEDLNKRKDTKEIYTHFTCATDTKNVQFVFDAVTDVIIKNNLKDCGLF
Cytochrome P450 1A2 (Homo sapiens), sequence (P05177 whole entry, looked up): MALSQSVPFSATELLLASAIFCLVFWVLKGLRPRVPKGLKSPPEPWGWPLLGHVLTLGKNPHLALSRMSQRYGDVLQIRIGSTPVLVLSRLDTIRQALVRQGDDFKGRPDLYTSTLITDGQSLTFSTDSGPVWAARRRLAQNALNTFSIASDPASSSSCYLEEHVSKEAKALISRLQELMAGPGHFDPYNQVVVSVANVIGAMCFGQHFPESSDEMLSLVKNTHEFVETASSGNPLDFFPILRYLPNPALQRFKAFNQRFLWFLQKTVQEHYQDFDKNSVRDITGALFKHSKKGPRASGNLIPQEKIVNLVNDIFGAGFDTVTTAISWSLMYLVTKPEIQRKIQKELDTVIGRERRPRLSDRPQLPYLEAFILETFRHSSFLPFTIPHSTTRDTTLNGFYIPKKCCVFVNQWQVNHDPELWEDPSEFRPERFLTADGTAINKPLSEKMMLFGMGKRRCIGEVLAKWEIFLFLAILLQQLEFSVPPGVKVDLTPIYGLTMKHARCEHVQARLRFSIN
Pyruvate kinase PKM (Homo sapiens), sequence (P14618 whole entry, looked up): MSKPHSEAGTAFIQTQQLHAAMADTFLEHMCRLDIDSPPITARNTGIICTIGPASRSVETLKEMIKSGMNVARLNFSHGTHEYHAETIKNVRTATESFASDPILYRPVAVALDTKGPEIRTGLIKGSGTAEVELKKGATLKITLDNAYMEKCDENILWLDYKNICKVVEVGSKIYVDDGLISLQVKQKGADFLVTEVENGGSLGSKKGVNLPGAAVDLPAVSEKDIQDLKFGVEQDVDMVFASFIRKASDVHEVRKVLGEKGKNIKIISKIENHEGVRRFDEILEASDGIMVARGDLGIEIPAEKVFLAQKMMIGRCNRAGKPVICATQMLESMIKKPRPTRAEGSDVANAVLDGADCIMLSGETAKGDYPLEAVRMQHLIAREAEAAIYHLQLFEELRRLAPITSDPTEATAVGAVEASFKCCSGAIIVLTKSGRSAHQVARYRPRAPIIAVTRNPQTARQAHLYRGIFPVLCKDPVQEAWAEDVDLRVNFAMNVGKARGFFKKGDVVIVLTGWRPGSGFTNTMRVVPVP

N#Cc1ccccc1OC[C@H](O)CNCCNC(=O)Nc1ccccc1
inactive: Potency [1] > 46 µM | Potency [2] > 46 µM | Potency [3] | Potency [4] | activity change, negative = inhibition ([5]; at 57.5 µM (top of the series)) 0.479% | Potency [6] | Potency [7] | Potency [8]
6.59%: max response [5, 21]
10.2%: max response [5, 22]

c1ccc(N2CCN(Cc3nc4ccccc4[nH]3)CC2)nc1
inactive: Potency [9] | Potency [8] | Potency [10]

COc1cc(C=O)c([N+](=O)[O-])cc1OC
inactive: Potency [9] | Potency [8] | Potency [10]

C=C[C@H](N)CCC(=O)O
1.97% and -5.49%: max response [5, 22]
inactive: activity change, negative = inhibition ([11]; at 17.2 µM (top of the series)) -1.55% | activity change, negative = inhibition ([11]; at 38 µM (top of the series)) 6.29% | Potency [12] | activity change, negative = inhibition ([13]; at 17.2 µM (top of the series)) -1.05% | activity change, negative = inhibition ([13]; at 38 µM (top of the series)) 2.77% | activity, negative = inhibition ([14]; at 17.2 µM (top of the series)) -1.55% | activity, negative = inhibition ([14]; at 38 µM (top of the series)) -14.6% | Potency [1] > 46 µM and > 20.6 µM | Potency [2] > 46 µM and > 20.6 µM | Potency [3] | Potency [4] | outcome [15] | Potency [16] | Potency [17] | Potency [18] | outcome [19] | outcome [20] | activity change, negative = inhibition ([5]; at 25.7 µM (top of the series)) -2.99% | activity change, negative = inhibition ([5]; at 57.5 µM (top of the series)) -0.953% | Potency [6] | Potency [7] | Potency [8]
3.82% and -3.83%: max response [5, 21]

N[C@H](CCC(=O)N[C@H](CSN=O)C(=O)NCC(=O)O)C(=O)O
16.6%: max response [5, 22]
13.2%: max response [5, 21]
inactive: activity change, negative = inhibition ([11]; at 38 µM (top of the series)) -9.57% | Potency [12] | activity change, negative = inhibition ([13]; at 38 µM (top of the series)) 0.964% | activity, negative = inhibition ([14]; at 38 µM (top of the series)) 14.7% | Potency [1] > 46 µM | Potency [2] > 46 µM | Potency [3] | Potency [4] | outcome [15] | outcome [19] | outcome [20] | activity change, negative = inhibition ([5]; at 57.5 µM (top of the series)) 1.5% | Potency [7] | Potency [8]
active: Potency [16] 5.01 µM

COc1ccccc1N1CCN(C[C@@H](O)COc2cccc3ccccc23)CC1
-0.579%: max response [5, 22]
inactive: activity change, negative = inhibition ([11]; at 17.2 µM (top of the series)) 4.94% | activity change, negative = inhibition ([11]; at 38 µM (top of the series)) 2.88% | activity change, negative = inhibition ([13]; at 17.2 µM (top of the series)) -8.94% | activity change, negative = inhibition ([13]; at 38 µM (top of the series)) -1.67% | activity, negative = inhibition ([14]; at 17.2 µM (top of the series)) -4.93% | Potency [1] > 46 µM and > 20.6 µM | Potency [3] | Potency [4] | outcome [15] | Potency [16] | Potency [9] | outcome [19] | outcome [20] | activity change, negative = inhibition ([5]; at 25.7 µM (top of the series)) -0.494% | Potency [6] | Potency [7] | Potency [8]
-0.0145%: max response [5, 21]
active: Potency [12] 20 µM and 31.6 µM | Potency [18] 6.31 µM and 7.94 µM and 1.58 µM
